Screening data (PubChem BioAssay)
Most compounds without a hit are left out; they make up all but 10% or so of the library.
Sfp PPTase inh: inhibitors of Bacillus subtilis Sfp phosphopantetheinyl transferase | Biochemical Sfp PPTase activity, qHTS | Potency, µM, inactives show largest response in the series, negative = inhibition, most hits filed as inhibitors | 3.5% of 310,000 active | AID 1490;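 also: the enzyme is Sfp with the accession as filed and its product quenches rhodamine fluorescence; potency is read from the fitted curve at half-maximal effect; 0% = enzyme reaction without inhibitor and -100% = no enzyme wells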
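Reaction rates are the 30-min fluorescence difference (ex 525, em 598 nm) in wells containing 15 nM Sfp, 5 uM rhodamine-CoA and 12.5 uM BHQ-2-YbbR at pH 7.6 with 10 mM MgCl2.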
CCT modulator: cytosolic chaperonin activity modulation; purified chaperonin ATPase assay, HTRF ADP detection, 30 min; activity change, % (no concentration beside the values), hits read low; 0.3% of 360,000 active; in the data active = activity change below about -30%
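TRiC at 40 or 20 nM final (batch-dependent) in 30 mM Tris pH 7.4, 100 mM KCl, 5 mM MgCl2, 1 mM DTT, with compound at single 76 uM and 10 uM ATP, 30 min at 37 deg C. ADP detected by HTRF Transcreener, 665/615 ratio.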
G9a inh: blocks human histone lysine methyltransferase G9a. Q96KQ7. G9a H3K9 monomethylation, AlphaScreen, 2 h. Potency, µM (series often up to 102 µM), inactives show at the highest dose activity, negative = inhibition, usual class: inhibitors. 8.8% of 350,000 active. AID 504332; also: potency is read from the fitted curve at half-maximal effect; nearly all actives have a fitted effect of over 75% in size
Target sequence (Q96KQ7 913-1193 limits assumed): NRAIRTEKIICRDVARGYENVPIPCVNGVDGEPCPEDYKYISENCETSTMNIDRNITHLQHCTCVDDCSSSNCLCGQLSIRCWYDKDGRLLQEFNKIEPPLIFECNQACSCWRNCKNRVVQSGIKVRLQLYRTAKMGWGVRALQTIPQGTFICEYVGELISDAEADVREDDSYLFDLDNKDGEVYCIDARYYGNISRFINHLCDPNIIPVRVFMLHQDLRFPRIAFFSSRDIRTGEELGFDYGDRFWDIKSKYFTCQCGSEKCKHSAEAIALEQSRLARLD
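Using a bead-based AlphaScreen, monomethylated H3K9 product from 2 h room-temperature reactions (G9a 20 nM, peptide 500 nM, SAM 20 uM) was detected with 0.5 ug/mL rabbit anti-H3K9me1 antibody.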
MmCpn inh: inhibitors of Methanococcus maripaludis chaperonin TRiC (MmCpn) | purified Mm-Cpn ATPase, ADP Transcreener TR-FRET | Potency, µM (titrated, usually from 76.9 µM), inactives show top-dose activity, negative = inhibition, usual class: inhibitors | 0.031% of 330,000 active | AID 504842; also: potency is read from the fitted curve at half-maximal effect; nearly all actives have a fitted effect of over 80% in size
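25 nM Mm-CPN + cpd, 10 min 37°C; + 10 uM ATP, 30 min 37°C; buffer 30 mM Tris pH 7.4, 100 mM KCl, 5 mM MgCl2, 1 mM DTT; Transcreener ADP HTRF detection 30 min RT.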
VDR inhibitor: blocks the human vitamin D receptor; P11473; VDR-SRC2-3 peptide fluorescence polarization, 2 h; Potency, µM, inactives show max response, negative = inhibition, most hits filed as inhibitors; 0.93% of 400,000 active; also: potency is read from the fitted curve at half-maximal effect
Target sequence (P11473 whole entry, looked up): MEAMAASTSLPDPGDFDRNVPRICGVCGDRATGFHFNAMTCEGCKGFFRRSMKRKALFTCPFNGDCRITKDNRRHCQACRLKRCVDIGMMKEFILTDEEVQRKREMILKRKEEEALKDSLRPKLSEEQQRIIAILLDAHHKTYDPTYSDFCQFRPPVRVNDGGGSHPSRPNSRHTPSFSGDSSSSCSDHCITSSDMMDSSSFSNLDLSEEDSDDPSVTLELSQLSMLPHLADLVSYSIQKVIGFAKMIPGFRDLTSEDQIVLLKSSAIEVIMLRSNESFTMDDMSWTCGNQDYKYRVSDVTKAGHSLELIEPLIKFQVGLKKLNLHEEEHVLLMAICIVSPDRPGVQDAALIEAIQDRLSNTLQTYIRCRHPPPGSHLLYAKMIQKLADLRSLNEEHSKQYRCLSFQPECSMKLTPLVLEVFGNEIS
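Compounds are added to VDR with labelled SRC2-3 coactivator peptide and held 2 h at room temperature. Inhibition of the VDR–peptide interaction is then read as a change in fluorescence polarization.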
PLK1 PBD block: inhibitors of human PLK1 polo-box domain binding; 2.8% of 360,000 active; Potency, µM, without a hit: max response, negative = inhibition, actives largely listed as inhibitors; Plk1 PBD binding of FITC phosphopeptide, fluorescence polarization; also: potency is read from the fitted curve at half-maximal effect; series mostly up to about 57 µM; nearly all actives have a fitted effect of over 65% in size
* marks the source's active call; other numbers are inactive results; [ ] = another dose, or the depositor's remark. Unless noted, calls follow the shape of the dose curve; as a rule, active = well fitted curve in the direction sought with a large enough effect; inconclusive = small, poorly fitted or top-dose-only effect, or another doubt; inactive = no such curve, though single readings can be large; an effect the other way counts as inactive or inconclusive. Unless noted, % is scaled to controls: 0 for no effect and ±100 for the full control effect.

How did C/C(=N\NC(=O)c1ccc(Br)o1)c1cc2c(cc1NC(=O)CCC(=O)O)OCO2 do in these assays?
Sfp PPTase inh: 45µM*; CCT modulator: 0; G9a inh: 3.2µM*; MmCpn inh: 0%; VDR inhibitor: 2%; PLK1 PBD block: 10%

How did Cc1cccc(N2CCN(S(=O)(=O)c3cccc4nonc34)CC2)c1C do in these assays?
Sfp PPTase inh: 5%; CCT modulator: -15; G9a inh: 20µM*; MmCpn inh: 1%; VDR inhibitor: -20%; PLK1 PBD block: 8%

Results for Cc1noc(C)c1-c1ccc2ncnc(N(C)C)c2c1 ?
Sfp PPTase inh: -1%; G9a inh: 7%[0.501 µM]; VDR inhibitor: 3%

What do the screens show for `Cc1ccccc1-c1csc(N)n1`?
CCT modulator: 0; VDR inhibitor: -4%; PLK1 PBD block: inconclusive

How did CCC(=O)Nc1ccc(N2CCOCC2)c(S(=O)(=O)Nc2ccc(OC)cc2)c1 do in these assays?
Sfp PPTase inh: 5%; CCT modulator: -2; G9a inh: 1%; MmCpn inh: -3%; VDR inhibitor: -6%; PLK1 PBD block: -11%

What do the screens show for `O=C(/C=C/c1ccc(O)cc1)c1ccccc1`?
Sfp PPTase inh: -6%; CCT modulator: 0; MmCpn inh: -6%; VDR inhibitor: -15%; PLK1 PBD block: 0%

Results for COc1cccc(Cn2c(=O)c(-c3cc(F)cc(F)c3)nc3cnc(N4CCOCC4)nc32)c1 ?
Sfp PPTase inh: 11%; G9a inh: -15%[0.501 µM]; VDR inhibitor: -7%

What do the screens show for `CCOC(=O)c1c(S(=O)(=O)NCC(=O)Nc2ccc(C)c(N(C)C)c2)c(C)n(C)c1C`?
G9a inh: 14%[59 µM]; VDR inhibitor: 5%

How did COc1ccc(CCNC(=O)CCn2c(=O)c3cccn3c3ccc(F)cc32)cc1OC do in these assays?
G9a inh: -8%[59 µM]; VDR inhibitor: 4%

What do the screens show for `CC(=O)c1cccc(NCC(=O)c2ccc(C)c([N+](=O)[O-])c2)c1`?
Sfp PPTase inh: 18µM*; CCT modulator: 1; G9a inh: 35µM*; MmCpn inh: -2%; VDR inhibitor: inconclusive; PLK1 PBD block: inconclusive

Results for c1cc2c3c(cccc3c1)NC1(CCCCC1)N2 ?
Sfp PPTase inh: -12%; CCT modulator: -4; G9a inh: 1.1µM*; MmCpn inh: -3%; VDR inhibitor: -1%; PLK1 PBD block: -21%

What do the screens show for `O=C(c1cc(-c2ccc(O)cc2)on1)N1CCN(c2ccccc2)CC1`?
Sfp PPTase inh: -2%; CCT modulator: -1; G9a inh: -4%[59 µM]; MmCpn inh: 2%; VDR inhibitor: 0%; PLK1 PBD block: 34µM*

Results for O=Cc1c(NCCN2CCCC2)c2ccccc2[nH]c1=O ?
Sfp PPTase inh: 3%; CCT modulator: -1; G9a inh: 10µM*; MmCpn inh: -5%; VDR inhibitor: -5%; PLK1 PBD block: -9%

Results for O=C(NCC(c1cccs1)S(=O)(=O)c1cccs1)c1ccc(C(F)(F)F)cc1 (configuration not stated) ?
G9a inh: 4%[59 µM]; VDR inhibitor: -2%

How did FC(F)(F)c1ccc(Cl)c(-n2c(-c3cc(-c4ccco4)[nH]n3)n[nH]c2=S)c1 do in these assays?
Sfp PPTase inh: -18%; CCT modulator: -2; G9a inh: 16µM*; MmCpn inh: 0%; VDR inhibitor: inconclusive; PLK1 PBD block: -21%

Results for CN(C)C(=O)c1cn(CCC#N)nc1-c1ccc2ccccc2c1 ?
Sfp PPTase inh: 12%; CCT modulator: -4; MmCpn inh: 1%; VDR inhibitor: -8%; PLK1 PBD block: -14%

Results for CCOc1ccc(OCC)c(Nc2ccc3cc(S(=O)(=O)N4CCCC4)ccc3n2)c1 ?
G9a inh: 8%[59 µM]; VDR inhibitor: 0%

Results for CCOc1cccc(N2C(=O)CC(NCc3ccc(S(N)(=O)=O)cc3)C2=O)c1 (configuration not stated) ?
Sfp PPTase inh: 1%; CCT modulator: -3; G9a inh: 50µM*; MmCpn inh: 0%; VDR inhibitor: 16%; PLK1 PBD block: -1%

Results for CN(C)CCCn1c2c(c(SCC(=O)Nc3cccc4ccccc34)nc1=O)CCC2 ?
CCT modulator: 0; G9a inh: 50µM*; MmCpn inh: 1%; VDR inhibitor: 6%; PLK1 PBD block: 4%

What do the screens show for `C/C(=N\NC(N)=S)c1ccc(-n2ccnc2)cc1`?
Sfp PPTase inh: 79µM*; CCT modulator: -1; G9a inh: inconclusive; MmCpn inh: 0%; VDR inhibitor: 3%; PLK1 PBD block: -10%

How did Cc1nc(-c2ccc(S(=O)(=O)N3CCN(c4ccccc4)CC3)cc2)co1 do in these assays?
Sfp PPTase inh: 13%; CCT modulator: -6; G9a inh: -5%; MmCpn inh: -10%; VDR inhibitor: -16%; PLK1 PBD block: -16%

Results for CN(C)c1ccc2c(-c3ccccc3)c3ccc(=[N+](C)C)cc-3oc2c1 ?
Sfp PPTase inh: inconclusive; VDR inhibitor: 45µM*

What do the screens show for `CCOC(=O)C(=CNc1cccc(C)c1C)C(=O)OCC`?
Sfp PPTase inh: 19%; CCT modulator: -122*; G9a inh: 6%[59 µM]; MmCpn inh: -3%; VDR inhibitor: 4%; PLK1 PBD block: -7%

Results for c1ccc2oc(-c3csc(N4CCOCC4)n3)cc2c1 ?
Sfp PPTase inh: 56µM*; CCT modulator: -8; G9a inh: 40µM*; MmCpn inh: -7%; VDR inhibitor: inconclusive; PLK1 PBD block: -18%

How did O=C(Nc1nccs1)C(Br)C(Br)c1ccccc1 (configuration not stated) do in these assays?
Sfp PPTase inh: 50µM*; CCT modulator: 1; G9a inh: 3.5µM*; MmCpn inh: -4%; VDR inhibitor: 28µM*; PLK1 PBD block: 0.95µM*

Results for COc1ccc(/C=C2\CCc3ccccc3C2=O)cc1OC ?
Sfp PPTase inh: -16%; CCT modulator: 2; G9a inh: inconclusive; MmCpn inh: -2%; VDR inhibitor: inconclusive; PLK1 PBD block: 1%

How did CCOC(=O)c1ccc(-n2c(CCC(=O)O)ccc2-c2ccc(Br)cc2)cc1 do in these assays?
G9a inh: 16µM*; VDR inhibitor: inconclusive
